Experimental data published in PubChem BioAssay (NCI).
Compounds without any hit were thinned out: in the full panel of roughly 83,000, 20% have a hit.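 Percent growth is the endpoint: 0 to 100 indicates growth inhibition (40 means 60% inhibition), 0 means no net growth, and negative values indicate cell death.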 Active and inactive are the calls of the source. How the source made its calls: active means growth percent below 10; inactive means the rest.

The compounds below were run on RPMI-8226 leukemia (assay: NCI-60 one-dose screen, 48 h (100 = growth as untreated, 0 = no growth, -100 = all killed)). Settings: 10 µM unless noted.

Row | Compound | growth
1 | Clc1ccc(CNc2c3ccccc3nc3ccccc23)cc1 | 8.02% (active)
2 | CCCCN[C@H]1CC[C@@]2(C)[C@@H](CC[C@@]3(C)[C@H]2[C@H](O)C[C@H]2/C(=C(\CCC=C(C)C)C(=O)OC)[C@@H](OC(C)=O)C[C@@]23C)[C@@H]1C | 95.9% (inactive)
3 | N#Cc1c(NC(=O)c2ccccc2)sc2c1CCC(=O)C2 | -2.69% (active)
4 | O=[N+]([O-])c1ccc(N/N=C(/C(=N/Nc2ccc([N+](=O)[O-])cc2)c2ccccc2)c2ccccc2)cc1 | 101% (inactive)
5 | Oc1c(Cl)cc(Cl)c2ccc(Cn3cc(-c4cc(C(F)(F)F)cc(C(F)(F)F)c4)nn3)nc12 | 3.44% (active)
6 | COc1cc(-c2cc(-c3ccc(N(C)C)cc3)nc(N3CCC(O)CC3)c2C#N)cc(OC)c1OC | -5.93% (active)
7 | Cc1nn(-c2ccccc2)c(Oc2ccccn2)c1-c1nc2ccccc2s1 | 97.5% (inactive)

These compounds were tested on OVCAR-8 ovarian in the same assay as above. Settings: 10 µM unless noted.

Row | Compound | growth
8 | CC(C)CCC[C@@H](C)[C@H]1CC[C@H]2[C@@H]3CC=C4C[C@@H](C(C(=O)O)C(=O)O)CC[C@]4(C)[C@H]3CC[C@]12C | -19.8% (active)
9 | CCN1CCN(c2cc(C(=O)Nc3nc(-c4cc(OC)c(OC)c(OC)c4)cs3)cc(C(F)(F)F)c2)CC1 | 65.1% (inactive)
10 | N#Cc1nn(-c2cc(=O)[nH]c3ccc(Cl)cc23)c(N)c1C#N | 95.8% (inactive)
11 | CN(C)CCCn1c2c(c3ncccc3c1=O)C(=O)c1ccccc1-2 | 31.3% (inactive)
12 | COc1cc(-c2nc3cc(Cl)c(Cl)cc3[nH]2)ccc1OCC(=O)N=Nc1c(O)[nH]c2ccc([N+](=O)[O-])cc12 | 69.3% (inactive)
13 | C=CC(=O)NCc1ccc(Nc2nccc(-c3ccc(N4CCCC4)c(C#N)c3)n2)cc1 | 30.8% (inactive)
14 | CSc1nnc(-c2cnn3c2NC(c2ccccc2)C3)n1-c1ccc(C(F)(F)F)cc1 (configuration not stated) | 79.4% (inactive)
15 | N=C(N)c1ccc(-c2ccc(-c3ccc(Cl)cc3)s2)nc1 | -31% (active)
16 | O=C(OCc1ccc2c(Cl)cc(Cl)c(O)c2n1)n1cncn1 | 20.7% (inactive)
17 | Cn1ccc2c3c(ccc21)CC3=O | 107% (inactive)
18 | O=C1c2ccc3c4ccc5c6c(ccc(c7ccc(c2c37)C(=O)N1CCC[P+](c1ccccc1)(c1ccccc1)c1ccccc1)c64)C(=O)N(CCC[P+](c1ccccc1)(c1ccccc1)c1ccccc1)C5=O | 50.4% (inactive)
19 | CCn1c(=S)[nH]c2c(=O)n(C)c(=O)n(C)c21 | 101% (inactive)
20 | N#CC1=C(N)Oc2c(sc3c(F)cccc23)C1c1ccc(F)cc1 (configuration not stated) | 21.4% (inactive)
21 | C=C(C)[C@@H]1CC[C@]2(C(=O)N3CCN(C)CC3)CC[C@]3(C)[C@H](CC[C@@H]4[C@@]5(C)CC(=C/c6ccncc6)/C(=N/O)C(C)(C)[C@@H]5CC[C@]43C)[C@@H]12 | 85.1% (inactive)
22 | Fc1ccc2[nH]cc(-c3nonc3-c3c[nH]c4ccc(Br)cc34)c2c1 | 27% (inactive)
23 | O=C1c2c(c3c4ccc(Br)cc4oc3c3[nH]c4ccccc4c23)C(=O)N1O | 47.6% (inactive)
24 | NC(=O)CCC(C(=O)O)N1C(=O)c2ccc(O)cc2C1=O (configuration not stated) | 106% (inactive)
25 | COc1ccc2nc(NC(=O)CSc3nnc4n3S(=O)(=O)c3ccccc3N4C)sc2c1 | 84.6% (inactive)
26 | C=C(C)[C@@H]1CC[C@]2(C(=O)NCC#CCN3CCN(C)CC3)CC[C@]3(C)[C@H](CC[C@@H]4[C@@](C)(CCC#N)[C@H](C(=C)C)CC[C@]43C)[C@@H]12 | 70.7% (inactive)
27 | Cc1nnc(-n2c(O)cc(=O)n(-c3ccccc3)c2=S)nc1/C=C/c1ccc(N(C)C)cc1 | 53.3% (inactive)

Row | Compound | growth
28 | C/C(=N\NC(=O)c1ccccc1O)c1cccc(/C(C)=N/NC(=O)c2ccccc2O)n1 | 32.3% (inactive)
29 | O=C1c2cc(Cl)ccc2S(=O)(=O)c2c(NCCCNCCO)nc3ccccc3c21 | -5.81% (active)
30 | Cc1cc2c(O)c(-c3cc(Cl)ccc3Cl)c3sc(=O)oc3c2cc1C | 68.1% (inactive)
31 | O=C(Nc1ccc(NC(=O)c2cc(=O)[nH]c3ccccc23)cc1)Nc1cccc(C(F)(F)F)c1 | 65.2% (inactive)
32 | c1ccc(C2=NN[C@H](c3cn(-c4ccccc4)nc3-c3ccccc3)C2)cc1 | 35.6% (inactive)
33 | O=C(CCCCC1CCSS1)Nc1ncnc2n[nH]c(-c3ccc(Oc4ccccc4)cc3)c12 (configuration not stated) | 100% (inactive)
34 | COc1cc(OC)cc(C2=C3CC[C@@H]4[C@H](CC[C@]5(C)C(=O)CC[C@@H]45)C3=CC3C(O)c4cccnc4N4C(=O)COC234)c1 (some centres not stated) | 95% (inactive)
35 | Cc1cnc(C(=O)NNc2nc3sc4c(c3c(=O)n2C)C(C)CCC4)cn1 (configuration not stated) | 5.29% (active)
36 | C=C(CNCCc1ccc(O)cc1)[C@@H]1CC[C@]2(CO)CC[C@]3(C)[C@H](CC[C@@H]4[C@@]5(C)CCC(NCCO)C(C)(C)[C@@H]5CC[C@]43C)[C@@H]12 (some centres not stated) | -49.7% (active)
37 | COc1ccc(/C=N/C2=C(C#N)C(c3cccc(Cl)c3)c3c(ccc4ccccc34)O2)cc1 (configuration not stated) | 47.1% (inactive)
38 | CCc1ccc(Oc2cn[nH]c2-c2ccc(OCCc3ccc(F)cc3)cc2O)cc1 | 101% (inactive)
39 | O=C(/C=C/c1cn(-c2ccccc2)nc1-c1ccc([N+](=O)[O-])cc1)c1ccc(Cl)cc1 | 38.1% (inactive)
40 | CO[C@H]1/C=C(/C)CCC[C@H](C)[C@H](O)[C@@H](C)C(=O)C(C)(C)[C@@H](O)CC(=O)O[C@@H]1/C(C)=C/c1csc(C)n1 | 26.7% (inactive)
41 | Clc1ccc(CNc2c3ccccc3nc3ccccc23)cc1 | 31.9% (inactive)
42 | CCCCN[C@H]1CC[C@@]2(C)[C@@H](CC[C@@]3(C)[C@H]2[C@H](O)C[C@H]2/C(=C(\CCC=C(C)C)C(=O)OC)[C@@H](OC(C)=O)C[C@@]23C)[C@@H]1C | 102% (inactive)
43 | N#Cc1c(NC(=O)c2ccccc2)sc2c1CCC(=O)C2 | 14.5% (inactive)
44 | O=[N+]([O-])c1ccc(N/N=C(/C(=N/Nc2ccc([N+](=O)[O-])cc2)c2ccccc2)c2ccccc2)cc1 | 60.4% (inactive)
45 | Oc1c(Cl)cc(Cl)c2ccc(Cn3cc(-c4cc(C(F)(F)F)cc(C(F)(F)F)c4)nn3)nc12 | 53.6% (inactive)
46 | COc1cc(-c2cc(-c3ccc(N(C)C)cc3)nc(N3CCC(O)CC3)c2C#N)cc(OC)c1OC | 16.4% (inactive)
47 | Cc1nn(-c2ccccc2)c(Oc2ccccn2)c1-c1nc2ccccc2s1 | 102% (inactive)
